A short description of assay [1]: yeast TOR pathway RPL19A-GFP modulators, primary screen, cell-based, S. cerevisiae, multiplex flow cytometry (AID 1862; in the data active = percent of DMSO control GFP below about 86%;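 note: lower values mimic rapamycin by blocking the RPL19A rise seen in DMSO cells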). The conditions noted are these: S. cerevisiae RPL19A-GFP strain, flow cytometry fluorescence, 3 h; at 10 µM; stronger effect = lower value.
Assay [2] can be described thus: modulators of MEP2-GFP levels in yeast, primary screen, S. cerevisiae, multiplex flow cytometry (AID 1867;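 active = GFP response, as percent of the DMSO control, above the screen-wide mean plus 3 SD, about 139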;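 note: median GFP channel fluorescence of barcode-gated MEP2-GFP cells measured by flow cytometry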). The settings on record: S. cerevisiae MEP2-GFP strain, 3 h, at 10 µM, stronger effect = higher value, 100% means same as DMSO wells.
Assay [3] in a line: modulators of CIT2-GFP expression in yeast, primary screen, S. cerevisiae, GFP fusion, multiplex flow cytometry (AID 1870;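 active = percent response above a set limit, the screen-wide mean plus 3 SD, cut at about 130% in these data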;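 note: barcoded CIT2-GFP strain pooled with four other GFP strains with rapamycin as positive control; median GFP fluorescence per well over plate mean of DMSO wells so 100% = DMSO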). The conditions noted are these: 3 h, at 10 µM, stronger effect = higher value. A general note: In flow cytometry, cells or beads pass a laser one at a time.
Assay [4] in a line: modulators of LAP4-GFP expression in yeast, primary screen, S. cerevisiae, multiplex flow cytometry (AID 1873;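 active = GFP signal, as percent of the solvent control, above the screen mean plus 3 SD, about 149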). The settings on record: 3 h, at 10 µM, stronger effect = higher value.
Assay [5] in a line: modulators of AGP1-GFP expression in yeast TOR pathway, primary screen, cell-based, multiplex flow cytometry, S. cerevisiae (AID 1887;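 active = GFP signal above the screen-wide mean plus 3 SD, that is over about 124.5% of the solvent control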;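 note: AGP1-GFP fusion strain of S. cerevisiae within a five-strain barcoded multiplex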). The settings on record: 3 h, at 10 µM, stronger effect = higher value.
Assay [6] is described as follows: inhibitors of CD8+ T cell-vesicle binding, pilot screen, LFA-1/ICAM-1 modulator project, MLPCN validation set, flow cytometry (AID 2523).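 For vesicle binding response: mean PE anti-B7-1 fluorescence of CD8+ cells relative to row control; 100% = QL9-loaded vesicles with DMSO vehicle in the same plate row.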 The conditions noted are these: 2C mouse CD8+ T cells, at 7 µM, stronger effect = lower value; double positive events: measured here: CD8+/vesicle+ event percentage.
In assay [7] the target is Integrin beta-1 (Homo sapiens) + Integrin alpha-4 (Homo sapiens) (UniProt P13612+P05556). Briefly: inhibition of HUTS-21 binding to VLA-4, pilot screen, VLA-4 allosteric modulator project, U937 cells, HUTS-21 mAb, flow cytometry, validation set (AID 2674;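 active = inhibition above 50%, about 3 SD of the validation set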;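 note: antibody binding induced by the VLA-4 ligand LDV present at three times its Kd; 0% = LDV ligand with antibody and no compound and 100% = antibody without LDV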). The settings on record: HUTS-21 LIBS mAb binding, at 6.7 µM, stronger effect = higher value, binding induced by LDV ligand.
Integrin beta-1 (Homo sapiens) + Integrin alpha-4 (Homo sapiens), sequence (P05556 whole entry, looked up): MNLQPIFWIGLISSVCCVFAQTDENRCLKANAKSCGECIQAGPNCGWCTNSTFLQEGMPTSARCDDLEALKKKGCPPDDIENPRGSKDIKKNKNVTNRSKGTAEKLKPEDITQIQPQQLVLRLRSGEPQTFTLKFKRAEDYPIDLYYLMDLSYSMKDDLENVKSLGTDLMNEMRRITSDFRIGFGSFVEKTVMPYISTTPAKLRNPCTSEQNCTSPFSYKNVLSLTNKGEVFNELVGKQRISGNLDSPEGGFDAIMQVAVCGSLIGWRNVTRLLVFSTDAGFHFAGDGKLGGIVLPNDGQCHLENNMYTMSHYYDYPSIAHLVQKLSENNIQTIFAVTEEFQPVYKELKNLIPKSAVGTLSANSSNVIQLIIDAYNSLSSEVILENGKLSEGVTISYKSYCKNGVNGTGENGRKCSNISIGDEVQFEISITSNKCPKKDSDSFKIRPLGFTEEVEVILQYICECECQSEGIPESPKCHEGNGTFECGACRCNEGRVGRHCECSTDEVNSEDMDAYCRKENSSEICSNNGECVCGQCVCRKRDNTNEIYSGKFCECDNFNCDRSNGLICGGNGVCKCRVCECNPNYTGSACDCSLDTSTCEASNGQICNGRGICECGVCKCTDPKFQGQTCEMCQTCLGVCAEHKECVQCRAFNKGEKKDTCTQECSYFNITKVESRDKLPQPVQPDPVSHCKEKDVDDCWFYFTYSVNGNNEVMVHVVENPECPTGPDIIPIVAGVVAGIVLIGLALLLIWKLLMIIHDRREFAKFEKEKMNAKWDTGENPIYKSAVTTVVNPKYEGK
Integrin beta-1 (Homo sapiens) + Integrin alpha-4 (Homo sapiens), sequence (P13612 whole entry, looked up): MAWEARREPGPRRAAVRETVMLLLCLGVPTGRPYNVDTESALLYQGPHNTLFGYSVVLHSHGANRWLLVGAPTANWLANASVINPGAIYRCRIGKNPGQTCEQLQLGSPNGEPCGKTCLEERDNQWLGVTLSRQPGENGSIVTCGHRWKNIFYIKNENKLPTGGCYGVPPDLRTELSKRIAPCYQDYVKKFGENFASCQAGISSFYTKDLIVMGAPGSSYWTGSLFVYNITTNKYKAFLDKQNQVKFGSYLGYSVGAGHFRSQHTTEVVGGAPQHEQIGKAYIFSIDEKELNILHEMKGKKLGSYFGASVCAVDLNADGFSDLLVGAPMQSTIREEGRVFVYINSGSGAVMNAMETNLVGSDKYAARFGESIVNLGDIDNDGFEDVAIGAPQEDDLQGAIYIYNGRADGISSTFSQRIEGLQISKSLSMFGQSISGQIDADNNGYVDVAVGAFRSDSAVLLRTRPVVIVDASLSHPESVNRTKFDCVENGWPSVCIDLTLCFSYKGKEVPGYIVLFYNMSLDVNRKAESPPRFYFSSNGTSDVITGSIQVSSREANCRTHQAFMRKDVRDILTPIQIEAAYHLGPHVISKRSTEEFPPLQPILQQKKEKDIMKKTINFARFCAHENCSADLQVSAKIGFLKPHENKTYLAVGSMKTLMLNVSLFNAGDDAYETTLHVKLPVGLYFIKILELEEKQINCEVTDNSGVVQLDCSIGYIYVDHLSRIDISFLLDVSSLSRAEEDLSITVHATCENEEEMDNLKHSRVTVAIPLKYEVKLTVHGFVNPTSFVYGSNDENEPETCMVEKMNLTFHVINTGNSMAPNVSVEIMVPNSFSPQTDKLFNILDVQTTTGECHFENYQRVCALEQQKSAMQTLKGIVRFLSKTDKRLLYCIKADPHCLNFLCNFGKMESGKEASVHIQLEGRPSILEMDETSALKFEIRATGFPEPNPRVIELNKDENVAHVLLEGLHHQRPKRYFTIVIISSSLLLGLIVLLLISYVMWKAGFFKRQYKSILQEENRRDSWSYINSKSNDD
Assay [8] is described as follows: superoxide lowering in aged yeast cells, pilot screen, validation compound set (AID 2706;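 active = superoxide response below 65% of plate, a cut near 3 SD across the whole screen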;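 note: yeast exposed to compound for one week at 30 degrees C before staining; 100% = mean of all compound wells on the same plate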). The conditions noted are these: S. cerevisiae aging, superoxide DHE fluorescence; at 10 µM; stronger effect = lower value.
Assay [9] concerns the target Beta-adrenergic receptor kinase 1 (Homo sapiens) (UniProt P25098). Briefly: GRK2 binders displacing RNA aptamer, biochemical, validation, human GRK2, bead flow cytometry (AID 488806;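 active = aptamer binding inhibition above 30%, about 3 SD of noise from non-fluorescent compounds; inactive = inhibition at or below 30%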). The conditions noted are these: bead-bound GRK2, FAM-aptamer displacement, at 10 µM, stronger effect = higher value.
Assay [10] has as its target Beta-2 adrenergic receptor (Homo sapiens) (UniProt P07550). Briefly: beta2AR agonists driving receptor internalization, pilot screen, cell-based, FAP fluorogen, flow cytometry, validation set (AID 504459;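 active = percent response above 42, roughly 3 SD of non-fluorescent test compounds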;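 note: agonist-driven loss of surface beta2AR via internalization measured by FAP dye flow cytometry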). The conditions noted are these: Am2.2-beta2AR cells, FAP surface receptor flow cytometry; at 10 µM; stronger effect = higher value.
In assay [11] the target is AP-2 complex subunit beta (Homo sapiens) (UniProt P63010). In words: inhibitors of arrestin peptide binding to AP2, pilot screen, biochemical, validation set, GST-AP2 beads, flow cytometry (AID 504541;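 active = inhibition above 54%, about 3 SD of non-fluorescent compounds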;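 note: AP2 carries R879A mutation and is captured from E. coli lysate; bead-bound FITC arrestin peptide fluorescence measuring arrestin peptide binding to AP2; 0% = DMSO wells and 100% = excess unlabeled arrestin peptide control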). The settings on record: FITC arrestin peptide, at 10 µM, stronger effect = higher value, AP2 beta2 appendage fragment, R879A mutant.
AP-2 complex subunit beta (Homo sapiens), sequence (P63010 whole entry, looked up, the tested form may be a part, one chain of several): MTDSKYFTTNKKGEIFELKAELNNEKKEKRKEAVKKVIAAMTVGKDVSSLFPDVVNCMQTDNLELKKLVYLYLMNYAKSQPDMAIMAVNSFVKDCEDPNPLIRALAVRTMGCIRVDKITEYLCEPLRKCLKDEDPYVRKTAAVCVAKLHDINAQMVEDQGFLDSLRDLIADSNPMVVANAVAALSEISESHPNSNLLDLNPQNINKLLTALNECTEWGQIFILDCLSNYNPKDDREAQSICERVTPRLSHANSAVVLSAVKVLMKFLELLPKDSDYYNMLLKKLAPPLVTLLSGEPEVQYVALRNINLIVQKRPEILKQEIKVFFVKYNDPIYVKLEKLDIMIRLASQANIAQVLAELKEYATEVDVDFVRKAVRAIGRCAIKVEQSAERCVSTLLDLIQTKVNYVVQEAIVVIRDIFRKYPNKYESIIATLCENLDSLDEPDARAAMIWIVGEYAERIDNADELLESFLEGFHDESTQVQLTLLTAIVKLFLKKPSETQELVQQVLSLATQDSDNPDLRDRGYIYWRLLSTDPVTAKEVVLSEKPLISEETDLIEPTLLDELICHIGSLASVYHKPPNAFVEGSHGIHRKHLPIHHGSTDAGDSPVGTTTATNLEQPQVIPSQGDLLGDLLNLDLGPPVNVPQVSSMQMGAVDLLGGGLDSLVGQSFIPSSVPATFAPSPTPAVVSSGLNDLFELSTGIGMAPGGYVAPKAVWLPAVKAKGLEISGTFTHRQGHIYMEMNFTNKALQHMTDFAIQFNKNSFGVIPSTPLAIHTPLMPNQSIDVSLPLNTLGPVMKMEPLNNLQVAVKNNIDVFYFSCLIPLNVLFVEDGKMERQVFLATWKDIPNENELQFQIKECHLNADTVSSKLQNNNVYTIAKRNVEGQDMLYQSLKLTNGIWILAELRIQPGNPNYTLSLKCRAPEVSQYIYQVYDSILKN
Assay [12] is described as follows: yeast V-ATPase proton transport modulators, S. cerevisiae, pHLuorin, HTS validation (AID 504600; in the data active = response above about 15%;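 note: plate controls were DMSO for no effect and reference compound for full effect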). The settings on record: S. cerevisiae pHLuorin cytosolic pH, at 10 µM, stronger effect = higher value.
For assay [13], the system named is anti-desmoglein-3 scFv antibody binding to human DSG3. Briefly: inhibitors of anti-DSG3 scFv binding to DSG3, pilot screen, biochemical, validation compound set, bead-based, flow cytometry (AID 588368;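 active = binding below the plate cutoff, the plate median minus 3 SD, with a reading above zero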;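 note: signal is the median channel fluorescence of bead-bound GFP antibody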). The conditions noted are these: Protein G beads, DSG3-Fc, scFv-GFP binding, at 10 µM, stronger effect = lower value.
The nature of assay [14]: inhibitors of fungal efflux pumps CDR1, CDR2, MDR1, pilot screen, validation compound set, multiplex, phenotypic (AID 588506;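 active = efflux inhibition above 0.42, the validation set average plus 4 SD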;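 note: Nile Red retained in cells so higher fluorescence means more efflux inhibition; 0 = negative control wells and 1 = enniatin B 25 µM full block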). The settings on record: S. cerevisiae pump-expressing triplex, Nile Red efflux flow cytometry; at 10 µM; stronger effect = higher value; the pumps come from Candida albicans.
The target in assay [15] is ATP-binding cassette sub-family B member 6 (Homo sapiens) (UniProt Q9NP58). Briefly: ABCB6 transporter inhibitors, pilot screen, K562-ABCB6 cells, flow cytometry, validation set (AID 588550;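 active = inhibition above the screen-wide mean plus 3 SD, about 51%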;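 note: 0% = DMSO wells and 100% = benzethonium chloride 70 µM positive control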). The conditions noted are these: K562-ABCB6 porphyrin accumulation, 1 h, at 10 µM, stronger effect = higher value.
ATP-binding cassette sub-family B member 6 (Homo sapiens), sequence (Q9NP58 whole entry, looked up): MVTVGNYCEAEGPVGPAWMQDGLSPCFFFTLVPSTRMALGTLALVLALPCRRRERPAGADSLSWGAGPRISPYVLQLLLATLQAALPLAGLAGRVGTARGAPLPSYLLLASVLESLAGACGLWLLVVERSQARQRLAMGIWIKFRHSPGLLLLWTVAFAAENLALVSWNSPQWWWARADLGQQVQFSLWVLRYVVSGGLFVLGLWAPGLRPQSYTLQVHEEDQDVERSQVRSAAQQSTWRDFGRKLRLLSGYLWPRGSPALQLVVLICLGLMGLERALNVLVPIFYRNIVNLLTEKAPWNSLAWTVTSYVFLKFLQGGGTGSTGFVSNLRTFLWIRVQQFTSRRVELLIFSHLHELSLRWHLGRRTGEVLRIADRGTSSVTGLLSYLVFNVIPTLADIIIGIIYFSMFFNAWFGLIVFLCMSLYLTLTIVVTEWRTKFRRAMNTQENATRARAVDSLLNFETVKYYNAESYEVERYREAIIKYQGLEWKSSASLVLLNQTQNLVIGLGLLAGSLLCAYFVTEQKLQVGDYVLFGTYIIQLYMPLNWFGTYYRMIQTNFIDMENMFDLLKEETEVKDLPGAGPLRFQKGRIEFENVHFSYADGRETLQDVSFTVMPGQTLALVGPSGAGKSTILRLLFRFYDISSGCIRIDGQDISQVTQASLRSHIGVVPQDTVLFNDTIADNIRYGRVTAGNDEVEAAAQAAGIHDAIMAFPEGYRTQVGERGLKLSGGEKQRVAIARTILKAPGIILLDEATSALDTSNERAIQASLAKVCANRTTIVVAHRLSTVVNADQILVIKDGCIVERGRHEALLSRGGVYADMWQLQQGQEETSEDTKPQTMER
Assay [16] in a line: promoters of myeloid differentiation in arrested cells, primary screen, cell-based, GFP/MAC1 double positive, flow cytometry, validation set (AID 588685;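 active = differentiation response of at least 50%, scaled between solvent and reference control, from cells with both markers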;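 note: compound exposure lasts four days before antibody staining and flow analysis; 0% = DMSO wells and 100% = 5 µM fulvestrant positive control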). The conditions noted are these: ER-HoxA9 marrow cells, stronger effect = higher value, normalized: vehicle 0, fulvestrant 100.

What is called inhibition is the change of the read-out against control, counted positive when it falls.

Structures are written as SMILES. Inconclusive results are not listed. Activity calls are given as the source filed them.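 Rule for the calls, unless noted: active = response below a set limit, under 55% cells CD8-positive and vesicle-bound, and CD8 cells' 90th-percentile brightness under 279; inactive = the rest.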

Beta-2 adrenergic receptor (Homo sapiens), sequence (P07550 whole entry, looked up): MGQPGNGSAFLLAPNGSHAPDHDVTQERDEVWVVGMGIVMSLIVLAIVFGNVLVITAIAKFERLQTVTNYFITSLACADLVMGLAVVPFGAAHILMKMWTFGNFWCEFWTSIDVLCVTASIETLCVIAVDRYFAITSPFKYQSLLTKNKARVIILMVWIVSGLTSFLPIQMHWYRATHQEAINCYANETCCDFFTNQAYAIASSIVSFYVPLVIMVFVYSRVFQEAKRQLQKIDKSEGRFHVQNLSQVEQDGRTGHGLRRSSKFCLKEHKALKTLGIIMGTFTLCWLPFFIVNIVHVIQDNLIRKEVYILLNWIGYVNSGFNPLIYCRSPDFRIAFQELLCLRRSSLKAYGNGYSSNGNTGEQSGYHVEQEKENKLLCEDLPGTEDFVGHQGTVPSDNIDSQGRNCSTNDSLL
Beta-adrenergic receptor kinase 1 (Homo sapiens), sequence (P25098 whole entry, looked up): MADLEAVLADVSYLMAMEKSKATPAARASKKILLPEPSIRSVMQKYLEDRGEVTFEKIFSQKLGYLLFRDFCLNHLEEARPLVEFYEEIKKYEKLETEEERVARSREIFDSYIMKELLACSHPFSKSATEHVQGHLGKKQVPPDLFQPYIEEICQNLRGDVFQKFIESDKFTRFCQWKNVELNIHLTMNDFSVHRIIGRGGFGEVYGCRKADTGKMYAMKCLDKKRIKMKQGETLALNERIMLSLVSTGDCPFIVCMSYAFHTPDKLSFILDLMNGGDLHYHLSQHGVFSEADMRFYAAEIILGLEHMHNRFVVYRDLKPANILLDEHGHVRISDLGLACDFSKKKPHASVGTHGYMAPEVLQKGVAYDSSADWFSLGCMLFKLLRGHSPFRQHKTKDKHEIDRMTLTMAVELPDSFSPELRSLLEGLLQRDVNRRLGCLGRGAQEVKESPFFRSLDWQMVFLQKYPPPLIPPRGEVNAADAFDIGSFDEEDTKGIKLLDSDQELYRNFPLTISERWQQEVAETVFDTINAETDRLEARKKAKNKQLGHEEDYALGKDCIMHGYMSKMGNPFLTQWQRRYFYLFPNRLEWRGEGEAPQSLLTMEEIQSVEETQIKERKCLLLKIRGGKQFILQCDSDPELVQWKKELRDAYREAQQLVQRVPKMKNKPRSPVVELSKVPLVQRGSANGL

In the case of `COc1ccc(CCN(C)CCCC(C#N)(c2cc(OC)c(OC)c(OC)c2)C(C)C)cc1OC` (stereo not drawn), the percent of DMSO control GFP in assay [1] is 100% (inactive). The GFP response vs DMSO in assay [2] was 99.3% (inactive); in [4] it was 82.8% (inactive). In assay [3], the percent response of DMSO control was 111% (inactive). Further, the GFP response, % of DMSO in assay [5] is 98.6% (inactive). In assay [6], this molecule gave a double positive events of 57.7%. Further, the vesicle binding response in assay [6] was 239% (inactive). In addition, the inhibition was 11% (inactive) in assay [7], -7.98% (inactive) in assay [11] and 9% (inactive) in assay [15]. In addition, the superoxide response (% of plate) in assay [8] was 86% (inactive). In assay [9], the aptamer binding inhibition is 1% (inactive). In addition, the response in assay [10] is -12.7% (inactive); in [12], 0.22% (inactive). In [13], the binding (% of control) was 99.8% (inactive). Besides, the efflux inhibition (fraction of control) in assay [14] is -0.01 (inactive). The differentiation response in [16] was 3.18% (inactive).
`COc1ccc(C=O)c(OC)c1`: the percent of DMSO control GFP in assay [1] is 100% (inactive). Moreover, the GFP response vs DMSO was 98.6% (inactive) in assay [2] and 99.5% (inactive) in assay [4]. The percent response of DMSO control in assay [3] is 99% (inactive). Further, the GFP response, % of DMSO in assay [5] was 104% (inactive). Also, the double positive events in [6] was determined as 60.9%. The vesicle binding response in assay [6] was 188% (inactive). The inhibition was 26.1% (inactive) in assay [7], 62.3% (active) in assay [11] and -6% (inactive) in assay [15]. The superoxide response (% of plate) in assay [8] was 93.3% (inactive). For the same molecule, the aptamer binding inhibition in assay [9] is 1% (inactive). The response is -22.1% (inactive) in assay [10] and -1.57% (inactive) in [12]. The binding (% of control) in [13] is 101% (inactive). Also, the efflux inhibition (fraction of control) in [14] was 0.08 (inactive). Besides, in [16], the differentiation response is -9.91% (inactive).
Regarding `CC(C)(C)C(=O)N1CCCC1C(=O)O` (stereo not drawn), in assay [1], the percent of DMSO control GFP was 104% (inactive). In addition, the GFP response vs DMSO in [2] was 96.6% (inactive); in assay [4] it was 99.5% (inactive). Further, in assay [3], the percent response of DMSO control is 99% (inactive). The GFP response, % of DMSO in assay [5] is 106% (inactive). This molecule gave a double positive events in assay [6] of 65.6%. Moreover, the vesicle binding response in assay [6] was 141% (inactive). Besides, the values for the inhibition in assay [7], in assay [11] and in assay [15] were 4.84% (inactive), -2.34% (inactive) and 2% (inactive), respectively. In addition, the superoxide response (% of plate) in [8] is 95.6% (inactive). The aptamer binding inhibition in [9] is 11% (inactive). Besides, the response in assay [10] was -4.87% (inactive); in assay [12], -11% (inactive). For the same molecule, the binding (% of control) in assay [13] was 103% (inactive). For the same molecule, in [14], the efflux inhibition (fraction of control) is -0.04 (inactive). The differentiation response in assay [16] was 11.8% (inactive).
As to `O=C(CN1CCN(Cc2ccccc2)CC1)N1CCCc2c1c(=O)oc1ccc(O)cc21`, in assay [1], the percent of DMSO control GFP was 93.3% (inactive). The values for the GFP response vs DMSO in assay [2] and in [4] were 127% (inactive) and 77.6% (inactive), respectively. In assay [3], the percent response of DMSO control is 108% (inactive). Besides, the GFP response, % of DMSO in assay [5] was 84.3% (inactive). In assay [6], this molecule had a double positive events of 53%. Also, in assay [6], the vesicle binding response was 202% (inactive). For the same molecule, the inhibition in assay [7] is -11% (inactive); in assay [11], 9.01% (inactive); in [15], 3% (inactive). Also, in assay [8], the superoxide response (% of plate) is 107% (inactive). In addition, the aptamer binding inhibition in assay [9] was -3% (inactive). In addition, the response in assay [10] is -14.1% (inactive); in assay [12], -1.88% (inactive). Besides, the binding (% of control) in assay [13] is 109% (inactive). In addition, the efflux inhibition (fraction of control) in [14] is -0.31 (inactive). The differentiation response in [16] is 8.19% (inactive).

Values taken from PubChem BioAssay.
